Assay results from PubChem BioAssay (Tox21).
Values joined by “and” are separate entries in the source; they are usually repeats but may differ in a detail not shown here. Equal entries are not always repeated. Records with an inconclusive call do not appear. Active and inactive are the calls of the source. Unless noted, calls come from the whole dose curve; as a rule, active = well fitted curve in the direction sought with a large enough effect in the repeat runs; inconclusive = weak or mixed curves; inactive = no such curve, though single readings can be large; an effect the other way counts as inactive or inconclusive.

Experiments:
[1] = qHTS assay to identify small molecule agonists of the peroxisome proliferator-activated receptor delta (PPARd) signaling pathway - cell viability counter screen (AID 743211); note: nearly all actives have a fitted effect of over 55% in size; note: potency is the fitted concentration of half-maximal effect
Method in brief: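 Viability was measured as CellTiter-Glo luminescence (30 min, room temperature) in the same wells as the beta-lactamase readout. GeneBLAzer PPARd UAS-bla HEK293H cells received compound after 5 h plating and were incubated 17 h at 37 C.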

[2] = target: Peroxisome proliferator-activated receptor delta (Homo sapiens) (UniProt Q03181); assay: qHTS assay to identify small molecule antagonists of the peroxisome proliferator-activated receptor delta (PPARd) signaling pathway (AID 743215; active = well fitted inhibition curve with a large enough effect in the signal ratio in the repeat runs, not every such curve was filed as active; the % refers to the signal ratio;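 note: cells stimulated with agonist L165041 at 300 nM final during compound exposure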; note: potency is the fitted concentration of half-maximal effect)
Method in brief: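 Fluorescence from cleaved LiveBLAzer B/G FRET substrate (2 h, room temperature) reports PPARd-driven beta-lactamase in HEK293H UAS-bla cells. Cells had been treated 17 h at 37 C with compound plus 300 nM final L165041.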

[3] = qHTS assay to identify small molecule agonists of the farnesoid-X-receptor (FXR) signaling pathway - cell viability counter screen (AID 743218); note: nearly all actives have a fitted effect of over 45% in size; note: potency is the fitted concentration of half-maximal effect
Method in brief: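 Readout: CellTiter-Glo luminescence, 30 min RT, multiplexed after the FXR-bla FRET reading. HEK 293T FXR-UAS-bla cells received compound 5 h post-plating and were incubated 16 h at 37 C.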

[4] = qHTS assay to identify small molecule antagonists of the peroxisome proliferator-activated receptor delta (PPARd) signaling pathway - cell viability counter screen (AID 743213); note: nearly all actives have a fitted effect of over 50% in size; note: potency is the fitted concentration of half-maximal effect
Method in brief: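 Cytotoxicity counter screen: CellTiter-Glo luminescence read 30 min after addition, in the same wells as the reporter assay. There, PPARd UAS-bla HEK293H cells (3000/well) were treated 17 h at 37 C with compound and 300 nM L165041.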

[5] = target: Vitamin D3 receptor (Homo sapiens) (UniProt P11473); assay: qHTS assay to identify small molecule agonists of the vitamin D receptor (VDR) signaling pathway (AID 743222; calls by dose curve)
Method in brief: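 Following 4 h attachment at 37C, VDR-bla cells (2,000 per well) received DMSO-dissolved compounds or controls. After 16 h incubation, LiveBLAzer B/G FRET substrate was added and fluorescence read 2 h later at room temperature.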

[6] = target: Bile acid receptor (Homo sapiens) (UniProt Q96RI1); assay: qHTS assay to identify small molecule antagonists of the farnesoid-X-receptor (FXR) signaling pathway (AID 743217; active = well fitted inhibition curve with a large enough effect in the signal ratio in the repeat runs, not every such curve was filed as active; the % refers to the signal ratio; note: potency is the fitted concentration of half-maximal effect)
Method in brief: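 FRET fluorescence after 2 h room-temperature LiveBLAzer loading gives the readout. Prior step: FXR-bla HEK 293T cells, seeded and incubated 5 h, received test compounds plus 50 uM final CDCA for 16 h at 37 °C.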

[7] = target: Bile acid receptor (Homo sapiens) (UniProt Q96RI1); assay: qHTS assay to identify small molecule agonists of the farnesoid-X-receptor (FXR) signaling pathway (AID 743220; active = well fitted activation curve with a large enough effect in the signal ratio in the repeat runs, not every such curve was filed as active; the % refers to the signal ratio; note: potency is the fitted concentration of half-maximal effect)
Method in brief: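 FXR-UAS-bla HEK 293T cells carrying a UAS-driven beta-lactamase reporter were plated for 5 h at 37C/5% CO2, then exposed to DMSO-dissolved Tox21 10K compounds for 16 h at 37C. A LiveBLAzer B/G FRET substrate was loaded for 2 h at room temperature before fluorescence reading.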

[8] = qHTS assay to identify small molecule antagonists of the farnesoid-X-receptor (FXR) signaling pathway - cell viability counter screen (AID 743221; active = well fitted cell-killing curve with a large enough effect in the repeat runs, not every such curve was filed as active; note: nearly all actives have a fitted effect of over 50% in size; note: potency is the fitted concentration of half-maximal effect)
Method in brief: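 Cytotoxicity counter screen run in the FXR-bla reporter wells: HEK 293T cells exposed to compound with 50 uM (final) chenodeoxycholic acid for 16 h, 37 C, then viability measured by CellTiter-Glo luminescence after 30 min, room temperature.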

[9] = target: Vitamin D3 receptor (Homo sapiens) (UniProt P11473); assay: qHTS assay to identify small molecule antagonists of the vitamin D receptor (VDR) signaling pathway (AID 743223; active = well fitted inhibition curve with a large enough effect in the signal ratio in the repeat runs, not every such curve was filed as active; the % refers to the signal ratio)
Method in brief: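 Antagonist mode: compound added to VDR-bla cells alongside agonist 1alpha,25-dihydroxyvitamin D3 (3 nM final), incubation 16 h at 37C. Read-out is LiveBLAzer FRET fluorescence, 2 h at room temperature.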

[10] = target: Peroxisome proliferator-activated receptor delta (Homo sapiens) (UniProt Q03181); assay: qHTS assay to identify small molecule agonists of the peroxisome proliferator-activated receptor delta (PPARd) signaling pathway (AID 743212; calls by dose curve)
Method in brief: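 Tox21 library screened in GeneBLAzer PPARd UAS-bla HEK293H cells. After compound treatment at 37 C, a FRET-based beta-lactamase substrate was applied for 2 h and fluorescence recorded.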

Measured: Potency

Chain of Peroxisome proliferator-activated receptor delta (Homo sapiens) (Q03181 whole entry, looked up): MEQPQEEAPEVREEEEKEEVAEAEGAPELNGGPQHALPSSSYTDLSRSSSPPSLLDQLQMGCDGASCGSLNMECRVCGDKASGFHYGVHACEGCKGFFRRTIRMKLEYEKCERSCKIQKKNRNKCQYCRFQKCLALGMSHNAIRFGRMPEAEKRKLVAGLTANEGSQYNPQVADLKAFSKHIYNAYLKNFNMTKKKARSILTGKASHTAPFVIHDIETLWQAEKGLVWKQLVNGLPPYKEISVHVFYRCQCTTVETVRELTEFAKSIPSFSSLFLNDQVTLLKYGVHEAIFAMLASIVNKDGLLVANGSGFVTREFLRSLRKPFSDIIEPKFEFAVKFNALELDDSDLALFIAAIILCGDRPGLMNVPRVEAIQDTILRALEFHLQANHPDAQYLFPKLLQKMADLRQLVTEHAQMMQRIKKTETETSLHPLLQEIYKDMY
Chain of Vitamin D3 receptor (Homo sapiens) (P11473 whole entry, looked up): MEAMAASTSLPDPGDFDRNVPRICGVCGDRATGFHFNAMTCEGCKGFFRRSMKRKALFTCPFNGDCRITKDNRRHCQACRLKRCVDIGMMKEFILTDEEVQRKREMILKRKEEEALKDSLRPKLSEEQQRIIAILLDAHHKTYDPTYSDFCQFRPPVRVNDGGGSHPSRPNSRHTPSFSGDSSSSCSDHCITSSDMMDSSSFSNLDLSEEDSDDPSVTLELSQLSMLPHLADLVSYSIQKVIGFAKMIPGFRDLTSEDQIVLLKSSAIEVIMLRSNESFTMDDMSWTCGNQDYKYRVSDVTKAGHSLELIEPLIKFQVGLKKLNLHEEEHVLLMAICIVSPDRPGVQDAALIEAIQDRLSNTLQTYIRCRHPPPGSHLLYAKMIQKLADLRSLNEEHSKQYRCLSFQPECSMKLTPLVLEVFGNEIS
Chain of Bile acid receptor (Homo sapiens) (Q96RI1 whole entry, looked up): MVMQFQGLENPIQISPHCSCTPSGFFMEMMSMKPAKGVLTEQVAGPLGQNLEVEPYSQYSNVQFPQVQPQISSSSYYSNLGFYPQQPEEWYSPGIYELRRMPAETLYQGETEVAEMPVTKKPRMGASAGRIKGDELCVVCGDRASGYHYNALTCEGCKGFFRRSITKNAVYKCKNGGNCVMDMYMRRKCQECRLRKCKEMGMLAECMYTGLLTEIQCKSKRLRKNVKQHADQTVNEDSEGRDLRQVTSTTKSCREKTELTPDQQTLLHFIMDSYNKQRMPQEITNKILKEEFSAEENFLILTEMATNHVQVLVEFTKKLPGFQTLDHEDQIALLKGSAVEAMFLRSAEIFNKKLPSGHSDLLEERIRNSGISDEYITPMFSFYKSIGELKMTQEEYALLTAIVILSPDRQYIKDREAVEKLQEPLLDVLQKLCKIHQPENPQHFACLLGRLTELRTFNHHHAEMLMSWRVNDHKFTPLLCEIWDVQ

CCC[CH2][Sn]([CH2]CCC)([CH2]CCC)[CH2]CCC
active: [1] 43.6 µM | [2] 15.5 µM | [3] 49 µM

C[C@]12CC[C@H]3[C@@H](CCC4=CC(=O)CC[C@@H]43)[C@@H]1CC[C@@H]2OC(=O)CCc1ccco1
inactive: [5]
active: [1] 26.6 µM | [4] 29.8 µM | [3] 21.1 µM

COP(=O)(OC)O/C(=C\Cl)c1cc(Cl)c(Cl)cc1Cl
inactive: [1] | [6] | [3] | [7]

N#Cc1ccc(N(CC(N)=O)CC(F)(F)F)cc1C(F)(F)F
not listed: [4] | [5] | [10]
inactive: all other assays above

c1ccc2c(c1)cc1ccc3cccc4ccc2c1c34
inactive: [1] | [3] | [8]

Nc1ccccc1-c1ccccc1
inactive: [1] | [2] | [8] | [5]

Brc1ccc(Oc2ccc(Br)cc2Br)c(Br)c1
active: [1] 43.7 µM
inactive: [4] | [7] | [8] | [5]

C=CCBr
inactive: [1] | [6] | [3] | [7] | [8] | [5]

CCCN
inactive: [1] | [4] | [8]

O=S(=O)(NS(=O)(=O)C(F)(F)F)C(F)(F)F
inactive: [1] | [3] | [8]

CCNc1nc(NC(C)C(C)C)nc(SC)n1 (configuration not stated)
inactive: [1] | [2] | [3] | [8]

C[C@@H]1CC2=CC(=O)CC[C@@H]2[C@H]2CC[C@@]3(C)[C@@H](CC[C@]3(C)O)[C@@H]21
not listed: [2] | [4] | [10]
inactive: all other assays above

Nc1nc(N)nc(Cl)n1
inactive: [1] | [3] | [8]

CC(=O)[O-].CC(=O)[O-].O.O.O.[Pb+2]
inactive: [1] | [3] | [8]

O=C(NC(=O)c1c(F)cccc1F)Nc1ccc(Oc2ccc(C(F)(F)F)cc2Cl)cc1F
inactive: [1] | [2] | [6] | [7] | [8]

c1ccc(N=NNc2ccccc2)cc1
active: [1] 56.8 µM
inactive: [2] | [3] | [8]

CCCCCCC[CH2][Sn]([Cl])([Cl])[CH2]CCCCCCC
active: [1] 24.5 µM | [3] 11 µM | [8] 54.9 µM
inactive: [7]

C[C@]12C/C(=C/O)C(=O)C[C@@H]1CC[C@@H]1[C@@H]2CC[C@@]2(C)[C@H]1CC[C@]2(C)O
inactive: [4] | [8] | [9]
active: [1] 49.4 µM

S=C=Nc1ccccc1
inactive: [1] | [6] | [3] | [7] | [8]

CCCCn1cc[n+](C)c1 (tested in a mixture with another compound)
inactive: [1] | [3] | [8]

CC(=O)O.CC(=O)O.CC(=O)O.CC(=O)O.CC(=O)O.CC(=O)O.CC(=O)O.O.O.[Cr].[Cr].[Cr]
inactive: [1] | [3] | [8]

O=P(Cl)(Cl)Cl
inactive: [1] | [2] | [3] | [8]

[O]=[Cr][O][Cr]=[O]
inactive: [1] | [6] | [3] | [7] | [8] | [5]

C[C@H]1[C@H](c2ccc(Cl)cc2)SC(=O)N1C(=O)NC1CCCCC1
inactive: [1] | [3] | [8] | [5]

c1ccc(Nc2ccc(Nc3ccccc3)cc2)cc1
inactive: [10] | [2] | [7] | [8] | [5] | [9]

CC[C@]1(O)CC[C@H]2[C@@H]3CCC4=CCCC[C@@H]4[C@H]3CC[C@@]21C
not listed: [1] | [6] | [9]
inactive: all other assays above

C#CCC1=C(C)C(OC(=O)C2C(C=C(C)C)C2(C)C)CC1=O (configuration not stated)
inactive: [4] | [2] | [3] | [8] | [5]

Oc1ccc2[nH]cc(CCCCN3CC=C(c4ccccc4)CC3)c2c1
inactive: [6] | [8]

CC(C)N(C(=O)CCl)c1ccccc1
active: [1] 49 µM and 43.6 µM
inactive: [8] | [5]

c1ccc2nc(N3CCNCC3)ccc2c1
inactive: [9]

CCCCN(CCCC)C(=S)S
inactive: [1] | [3] | [8] | [5]

N#Cc1c2ccccc2cc2ccccc12
inactive: [4] | [8]

COC(=O)N(OC)c1ccccc1COc1ccn(-c2ccc(Cl)cc2)n1
inactive: [3] | [7] | [8] | [5]

COc1ccc2[nH]cc(CCN(C(C)C)C(C)C)c2c1
inactive: [10] | [4] | [2] | [5] | [9]

CNN
inactive: [4] | [3] | [8]

Nc1c(Cl)c(Cl)c(Cl)c(Cl)c1Cl
inactive: [1] | [8]

CCO/N=C(\CC)C1=C(O)CC(c2c(C)cc(C)cc2C)CC1=O (configuration not stated)
inactive: [1] | [7]

CC(C)(C)c1ccc(OP(=O)(Oc2ccccc2)Oc2ccccc2)cc1
inactive: [10] | [3] | [7] | [5] | [9]
active: [2] 22 µM | [6] 24.7 µM

O.O.O.O=C([O-])[C@H]([O-])[C@@H]([O-])C(=O)[O-].O=C([O-])[C@H]([O-])[C@@H]([O-])C(=O)[O-].[K+].[K+].[Sb+3].[Sb+3]
active: [2] 12.4 µM
inactive: [4] | [3] | [7] | [8]

S=C=NCCc1ccccc1
inactive: [10] | [2] | [9]

CN1CCc2cc(Cl)c(O)cc2[C@H]2c3ccccc3CC[C@@H]21
inactive: [10] | [2] | [7] | [8]

Oc1cc(Cl)c(Cl)c(Cl)c1Cl
active: [3] 47.8 µM
inactive: [7] | [8]

C[C@]12Cc3cn[nH]c3C[C@@H]1CC[C@@H]1[C@@H]2CC[C@@]2(C)[C@H]1CC[C@]2(C)O
active: [4] 29.8 µM | [8] 33.5 µM
inactive: [7] | [5]

Cc1ccccc1OP(=O)(Oc1ccccc1C)Oc1ccccc1C
inactive: [10] | [3] | [7] | [8] | [9]

CSC(=O)c1c(C(F)F)nc(C(F)(F)F)c(C(=O)SC)c1CC(C)C
inactive: [2] | [3] | [8]

N#Cc1c[nH]cc1-c1cccc2c1OC(F)(F)O2
inactive: [10] | [3] | [8]

Clc1cc(Cl)c(-c2cc(Cl)c(Cl)cc2Cl)cc1Cl
not listed: [1] | [2] | [4]
inactive: all other assays above

Cc1c([N+](=O)[O-])cc2c(c1[N+](=O)[O-])C(C)(C)CC2(C)C
inactive: [10] | [2] | [3] | [7] | [8] | [9]

CC1=C2C[C@H]3[C@@H](CC=C4C[C@@H](O)CC[C@@]43C)[C@@H]2CC[C@]12O[C@@H]1C[C@H](C)CN[C@H]1[C@H]2C
active: [7] 10.7 µM
inactive: [2] | [6] | [8] | [9]

CN(C)c1ccc(N)cc1
inactive: [3] | [8] | [5]

Nc1nc(N)c(N)c(N)n1
inactive: [4] | [3] | [8] | [9]

FC(F)C(F)(F)OCC(Cn1cncn1)c1ccc(Cl)cc1Cl (configuration not stated)
inactive: [3] | [7] | [5] | [9]

CCOP(=S)(OCC)SC(CCl)N1C(=O)c2ccccc2C1=O (configuration not stated)
inactive: [1] | [8] | [5]

Cc1cc(C2CC2)nc(Nc2ccccc2)n1
inactive: [3] | [7] | [8] | [5]

O.O.O.O.O.O.O.O=S(=O)([O-])[O-].[Co+2]
inactive: [4] | [8]

CCCCC(CC)COC(=O)c1ccccc1C(=O)OCC(CC)CCCC (configuration not stated)
inactive: [2]

CO/N=C(/C1=NOCCO1)c1ccccc1Oc1ncnc(Oc2ccccc2Cl)c1F
inactive: [10] | [8]

CCC[CH2][Sn]([CH2]CCC)([O]C(C)=O)[O]C(C)=O
active: [2] 19.7 µM | [3] 11.1 µM | [8] 17.5 µM

O=S1(=O)OCC2C(CO1)C1(Cl)C(Cl)=C(Cl)C2(Cl)C1(Cl)Cl (configuration not stated)
inactive: [10] | [2] | [7]

CCOP(=S)(OCC)Oc1cc(C)nc(N(CC)CC)n1
not listed: [1] | [3] | [8]
inactive: all other assays above

ClC1=C(Cl)[C@]2(Cl)[C@@H]3[C@H]4C[C@H]([C@@H]5O[C@H]45)[C@@H]3[C@@]1(Cl)C2(Cl)Cl
inactive: [3] | [8] | [9]

CCCCC/C=C\C/C=C\C/C=C\C/C=C\CCCC(=O)NCC(=O)O
active: [3] 29.8 µM
